From PubChem BioAssay
Most compounds without a hit are left out; they make up all but 7.8% or so of the library.
VACV Venus inh: qHTS for Stage-Specific Inhibitors of Vaccinia Orthopoxvirus: Venus Reporter Primary qHTS | Vaccinia virus Venus reporter expression, fluorescence | Potency, µM (top dose mostly 36.5 µM), for the others: at the highest dose activity change, negative = inhibition, most hits filed as inhibitors | actives 0.46% (n = 330,000) | AID 720580, 2013; calls by dose curve; tested in A549 cells; note: potency is the fitted concentration of half-maximal effect; nearly all actives have a fitted effect of over 30% in size
MARV entry inh: qHTS for inhibitors of binding or entry into cells for Marburg Virus | Marburg virus pseudotyped entry inhibition, cell reporter | Potency, µM (series often up to 37.8 µM), inactives show top-dose activity change, negative = inhibition, usual class: inhibitors | actives 1.8% (n = 300,000); calls by dose curve; tested in HEK293 cells; note: potency is the fitted concentration of half-maximal effect
HCMV inh: qHTS Assay for inhibitors of the human cytomegalovirus (HCMV); HFF cells, HCMV-luciferase reporter, 72 h; hits give low values; activity change, negative = inhibition, % at 57.5 µM; actives 4.5% (n = 410,000); in the data active = activity change below about -60%; inconclusive = no clear call, values can overlap the other calls; inactive = above about -39%
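Steps: HFFs plated, 16 h 37C; compounds added; HCMV-luciferase added to MOI 1 PFU/cell; 72 h 37C; OneGlo reagent, 5 min room temperature; luminescence read, normalized to controls.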
VACV mCherry inh: qHTS for Stage-Specific Inhibitors of Vaccinia Orthopoxvirus: mCherry Reporter Primary qHTS; Vaccinia virus mCherry reporter infection, fluorescence; Potency, µM (doses to about 36.5 µM), for inactives: top-dose activity change, negative = inhibition, actives largely listed as inhibitors; actives 0.63% (n = 310,000); AID 720579, 2013; calls by dose curve; tested in A549 cells; note: potency is the fitted concentration of half-maximal effect; nearly all actives have a fitted effect of over 35% in size
Lassa entry inh: qHTS for Inhibitors of binding or entry into cells for Lassa Virus; Lassa virus pseudotype entry inhibition, cell reporter; Potency, µM (doses to about 37.9 µM), inactives show top-dose activity change, negative = inhibition, most hits filed as inhibitors; actives 1.2% (n = 300,000); calls by dose curve; tested in HEK293 cells; note: potency is the fitted concentration of half-maximal effect; nearly all actives have a fitted effect of over 50% in size
HCV inhibitor: qHTS Assay for Inhibitors of Hepatitis C Virus (HCV); Huh7.5.1 HCVcc-Cre infection, luciferase reporter, 44 h; Potency, µM (titrated, usually from 41.8 µM), without a hit: at the highest dose activity change, negative = inhibition, usual class: inhibitors; actives 3.4% (n = 340,000); AID 651820, 2012; active = well fitted inhibition curve with a large enough effect; inconclusive = small, poorly fitted or top-dose-only effect, or another doubt; inactive = no such curve, though single readings can be large or run the other way; note: potency is the fitted concentration of half-maximal effect
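Cells (1,000/well) were plated 4 h before compound, then infected with HCVcc-Cre virus (~0.5 moi). After 44 h further culture, infection was read as luciferase luminescence following a 15 min substrate incubation at room temperature.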
Active calls of the source: *; i = inactive; ? = inconclusive; · = no result given; ! = a repeat was not active; [ ] = another dose, or the depositor's remark. % is set by controls: 0 for no effect and ±100 for the full control effect.

SMILES	VACV Venus inh	MARV entry inh	HCMV inh	VACV mCherry inh	Lassa entry inh	HCV inhibitor
COc1ccc(NC(=O)C2CC2)cc1S(=O)(=O)N1CCOCC1	·	·	0.0	·	·	-1.2%
Cc1ccc(N(NC(=O)C(O)(c2ccccc2)c2ccccc2)C(=O)CCl)cc1	?	13µM*	-99.2*	?	?	3.16µM*
O=C(CS(=O)c1ccccc1[N+](=O)[O-])Oc1ccc(Br)cc1 (stereo not drawn)	-3.4%	17.8%[46.1 µM]	-30.2	-1.5%	0.6%[46.1 µM]	15.2%
COC(=O)N[C@@H](C=Cc1ccccc1)[C@@H](C)[N+](=O)[O-]	·	2.4%[14.2 µM]	·	·	·	·
COc1cc2sc(-c3ccccc3OC)c(-c3ccc(O)cc3)c2cc1OC	-24.9%	·	48.8	?	·	11.2µM*
O=[N+]([O-])c1cccc(/C=C/c2ccncc2)c1	-2.1%	?	-4.3	?	?	?
Cc1ccc(NC(=O)CSc2nc3c(sc4ccccc43)c(=O)n2CCCC(=O)NC2CCCC2)cc1C	-7.2%	2.0%[46.1 µM]	-5.6	-1.6%	-21.1%[46.1 µM]	·
Fc1ccc(C(c2nnnn2Cc2cccs2)N2CCN(C3CCCCC3)CC2)cc1 (stereo not drawn)	-20.6%	22.4µM*!	40.5	-28.6%	-16.8%	?
CCCN(CCC)c1ccc(C2N=C(N)Nc3nc4ccccc4n32)cc1 (stereo not drawn)	-25.0%	-2.8%[46.1 µM]	?	?	8.5%[46.1 µM]	·
CCNC(=S)N/N=C(\C)c1ccc2ccccc2c1OC(F)F	-6.7%	?	-33.0	-20.2%	?	?
Cc1nc2ccc(NS(=O)(=O)c3ccc(F)c(C)c3)cc2[nH]1	·	·	-60.1*	·	·	7.08µM*
O=C(Nc1ccc(C(=O)OC[C@@H]2CCCN3CCCC[C@H]23)cc1)c1cccc(Br)c1	?	9.2µM*	-4.5	-1.0%	-6.5%	11.2µM*
CCC(C)n1ncn(-c2ccc(N3CCN(c4ccc(OCC5COC(Cn6cncn6)(c6ccc(Cl)cc6Cl)O5)cc4)CC3)cc2)c1=O (stereo not drawn)	?	·	-65.6*	-9.2%	·	?
Cn1cnc([N+](=O)[O-])c1Sc1nc(N)nc2c1ncn2Cc1ccccc1	?	?	-19.1	12.6µM*	-28.1%	?
COc1ccc(NC(=O)N2CC(=O)N3[C@H](CO)[C@@H](c4ccc(Br)cc4)[C@@H]3C2)cc1	·	·	-1.1	·	·	·
CC(=O)Nc1ccc(/C=C/c2ccnc3ccccc23)cc1	-18.8%	·	·	-26.7%	·	·
CCOc1ncccc1C(=O)Nc1ccc(OC)c(S(=O)(=O)N2CCCCC2)c1	-4.2%	-2.0%[46.1 µM]	5.0	-15.9%	-18.4%	?
COc1ccc(-c2noc(-c3ccco3)n2)cc1OC	-13.7%	-19.8%	130.1	i	?	11.2µM*
CS(=O)(=O)c1ccc(C(=O)OCC(=O)N2CCN(CCC3CCCCC3)CC2)cc1[N+](=O)[O-]	·	·	-102.8*	·	·	·
CCCn1c(SCC(=O)N2CCN(S(=O)(=O)c3ccc(Cl)cc3)CC2)n[nH]c1=O	-16.2%	-8.1%[46.1 µM]	-13.8	-26.6%	-5.8%	-10.8%
CCCS(=O)(=O)c1nc(S(=O)(=O)c2ccc(C)cc2)c(N2CCN(C)CC2)s1	·	·	?	·	·	5.4%
Cc1sc(NC(=O)c2cccs2)nc1-c1ccccc1	·	?	113.9	·	-2.5%	?
Cc1ccc(S(=O)(=O)N2c3ccccc3OCC2c2ccccc2)cc1 (stereo not drawn)	·	?	?	·	-23.2%	35.5µM*
O=S(=O)(c1ccc(Cl)s1)N1CCN(C/C=C/c2ccccc2)CC1	·	?	-40.0	·	23.1µM*	-7.0%
Clc1ccc(-c2nc(NCCN3CCOCC3)c3ccccc3n2)cc1	·	?	35.3	·	3.9%	?
CC(=O)OC1(C(C)=O)CCC2C3CC(C(F)(F)F)C4=CC(=O)CCC4(C)C3CCC21C (stereo not drawn)	-11.4%	8.91µM*	-28.7	?	?	?
COC(=O)c1c(NC(=O)COc2ccc(Cl)cc2)sc2c1CC(C)(C)NC2(C)C	-9.0%	?	24.3	i	-6.4%[46.1 µM]	11.2µM*
O=C(O)CCCCCNc1nc(-c2ccccc2)nc2ccccc12	·	·	-5.0	·	·	-2.2%
